In the library only some 4.7% were active in any assay of this set; here they are far more common.
TIM10 inh – growth inhibitors of isogenic TIM10 control yeast, primary screen, counter-screen for tim10-1 yeast inhibitor project, luminescence, uHTS | S. cerevisiae TIM10 strain growth, BacTiter-Glo luminescence, 24 h | inhibition, % at 10 µM | 1.4% of 330,000 active | AID 463195, 2010;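 active means inhibition of 40% or more at the single tested concentration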;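 further: wild-type TIM10 isogenic control strain grown at permissive 25 °C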
tim23-1 inh – growth inhibitors of tim23-1 mutant yeast, primary screen, luminescence, uHTS; S. cerevisiae tim23-1 growth, BacTiter-Glo luminescence, 24 h; inhibition, % at 20 µM; 1.3% of 330,000 active;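 active means growth inhibition of the mutant yeast at or above 50%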;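 further: temperature-sensitive mutant grown at 25 °C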
SKKanGAS inh – S. pyogenes SKKanGAS growth inhibitors in kanamycin, primary screen, streptokinase expression inhibitor project, SKKanGAS strain, BacTiter-Glo luminescence. 6 h. inhibition, % at 7.5 µM. 1.3% of 300,000 active;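 active means mean replicate score, as percent of positive control median, at least 50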;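 further: strain carries kanamycin resistance gene driven by streptokinase promoter and grows in 40 µg/ml kanamycin; loss of luminescence reflects streptokinase promoter inhibition or plain growth inhibition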
tim10-1 inh – growth inhibitors of tim10-1 mutant yeast, primary screen, luminescence, uHTS; S. cerevisiae tim10-1 ts strain growth, BacTiter-Glo, 24 h; inhibition, % at 20 µM; 2.2% of 330,000 active; AID 463190, 2010;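 active means inhibition of at least 40%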;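 further: mutant grown at 25 °C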
EBI2 antag – EBI2 receptor antagonists, beta-arrestin recruitment, primary screen, cell-based, luminescence, 7a,25-OHC stimulation, uHTS. G-protein coupled receptor 183 (Homo sapiens), P32249. 7a,25-OHC stimulated. inhibition, % at 5 µM. 0.81% of 360,000 active; in the data active means inhibition above about 38%;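 further: enzyme fragment complementation signal reports receptor beta-arrestin coupling in cells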
Target sequence (P32249 whole entry, looked up, the tested form may be a part): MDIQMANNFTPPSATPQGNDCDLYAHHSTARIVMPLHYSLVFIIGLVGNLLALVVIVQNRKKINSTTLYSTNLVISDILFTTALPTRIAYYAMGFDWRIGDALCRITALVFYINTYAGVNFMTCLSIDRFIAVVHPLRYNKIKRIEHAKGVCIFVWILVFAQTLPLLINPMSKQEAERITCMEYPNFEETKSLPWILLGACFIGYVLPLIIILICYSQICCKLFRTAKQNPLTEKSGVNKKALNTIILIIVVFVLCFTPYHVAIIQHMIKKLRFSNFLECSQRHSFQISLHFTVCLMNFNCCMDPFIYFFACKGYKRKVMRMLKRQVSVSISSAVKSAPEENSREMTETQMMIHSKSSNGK
PfHsp90 set2 – growth inhibition of PfHsp90-expressing yeast, primary screen, antimalarial PfHsp90 inhibitor project, S. cerevisiae, BacTiter-Glo luminescence, single point, set 2. BacTiter-Glo ATP, 48 h; yeast lacking PDR1 and PDR3 efflux regulators. 0.32% of 310,000 active. inhibition, % at 9.4 µM. AID 504621, 2011;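 active means every replicate shows inhibition above about 80%, whatever the replicate mean, limit read from the data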
EBI2 conf – EBI2 antagonist hit retest, beta-arrestin, confirmation, cell-based, single concentration, luminescence, 7a,25-OHC stimulation; shares compounds with EBI2 antag; 7a,25-OHC antagonism; inhibition, % at 5 µM; 29% of 2,400 active;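 active means inhibition of at least 50%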
EBI2 ag – EBI2 agonist activity of antagonist hits, confirmation, counter-screen for EBI2 antagonist project, cell-based, single concentration, agonist mode, luminescence; shares compounds with EBI2 antag; EBI2-expressing cells, 60 min; 0% vehicle, 100% 7α,25-dihydroxycholesterol control; activation, % at 5 µM; 2,400 tested, under 10 active; AID 652000, 2013;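 active means activation of at least 50%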
bGal cs – E. coli beta-galactosidase enzyme inhibition, confirmation, counter-screen for EBI2 antagonist project, biochemical, luminescence, single concentration; inhibition, % at 5 µM; 1% of 2,400 active; purified beta-galactosidase, luminescent Galacton Star, 15 min; shares compounds with EBI2 antag;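 active means replicate-average signal at least 3 plate SD below neutral wells, shown as high inhibition, flagging enzyme-inhibiting false positives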;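 further: higher means stronger loss of beta-gal luminescence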
A number is an active result; . = inactive; / = no result given; ! = a repeat was not active.

SMILES	TIM10 inh	tim23-1 inh	SKKanGAS inh	tim10-1 inh	EBI2 antag	PfHsp90 set2	EBI2 conf	EBI2 ag	bGal cs
O=C(NCc1ccc(F)cc1)C1CCN(S(=O)(=O)c2ccc(Br)s2)CC1	.	.	.	.	51.9	.	.	.	.
COc1ccc(OCC(O)CNc2ccc(Br)cc2)cc1 (stereo not drawn)	.	.	.	.	75.5	.	51.8	.	.
O=C(COC(=O)c1ccc[n+]([O-])c1)Nc1ccc(Cl)cc1[N+](=O)[O-]	.	.	/	.	.	.	/	/	/
COc1ccc(-c2cn(Cc3ccc(C(=O)NCc4ccc(C)cc4)cc3)c(C(C)N)n2)cc1 (stereo not drawn)	.	.	.	.	54.5	.	.	.	.
CC(=NNC(=S)N1CC2CCC(CC2)C1)c1ccccn1	/	/	/	/	.	/	/	/	/
O=C(NCc1ccc(Cl)cc1)C1CCN(S(=O)(=O)c2ccc(F)cc2)CC1	.	.	.	.	51.3	.	.	.	.
CN(C)Cc1c(C(C)(C)O)[nH]c2ccc(C(F)(F)F)cc12	.	.	/	.	.	.	/	/	/
Cc1ccc(CNC(=O)C2C3C=CC(C3)C2C(=O)O)cc1 (stereo not drawn)	.	.	.	.	.	/	/	/	/
CC(=O)NCCn1c(SCc2cccc([N+](=O)[O-])c2)nc2ccccc2c1=O	.	.	.	.	.	.	/	/	/
O=C(Cn1cccc1C(=O)c1ccccc1)NCCc1ccc(Cl)cc1	.	.	.	.	49	.	.	.	.
CC1CN(Cc2ccccc2)c2nc3c(c(=O)n(C)c(=O)n3C)n2C1 (stereo not drawn)	.	.	.	.	.	.	/	/	/
O=C(CC1CC1)N[C@@H]1CC[C@@H](CCNS(=O)(=O)c2ccc(F)cc2)O[C@@H]1CO	/	/	/	/	.	/	/	/	/
COc1cc2oc(=O)cc(CN(Cc3ccccc3)Cc3ccccc3)c2cc1Cl	/	/	/	/	45.1	/	.	.	.
O=C(NCc1ccccc1)c1cccc(COc2ccccc2Cl)c1	.	.	.	.	.	.	/	/	/
CCOC(=O)C1(C)CCCN1C(=O)c1ccc(C(=O)OC)cc1 (stereo not drawn)	/	/	/	/	.	/	/	/	/
Cc1nnc(-c2ccccc2)nc1N1CCOCC1	.	.	.	.	.	.	/	/	/
CC(=O)N1CCOc2ccc(S(=O)(=O)N3CCC(C(=O)NCc4ccc(Cl)cc4)CC3)cc21	/	/	/	/	89.7	/	80.1	.	.
COC(=O)[C@@]1(Cc2ccc(OC)cc2)[C@H]2c3cc(C(=O)N4CCCC4)n(CCc4ccc(OC)c(Br)c4)c3C[C@H]2CN1C(=O)c1ccccc1	/	/	/	/	44.2	/	.	.	.
CCc1nc2ccc(C(=O)Nc3cc(-c4ccccc4)ccc3OC)cn2c1N(C)Cc1ccc(OC)cc1	/	/	/	/	45	/	.	.	.
O=C1C(Cc2ccccc2)Nc2ncnc(N3CCN(c4ccccc4)CC3)c2N1Cc1ccc(Cl)cc1 (stereo not drawn)	.	.	.	.	65	.	71	.	39
Cc1ccc(S(=O)(=O)CCC(=O)OCC(=O)Nc2cc(S(=O)(=O)N3CCOCC3)ccc2Cl)cc1	/	/	/	/	.	.	/	/	/
COC(=O)Cc1ccc(NC(=O)c2ccc3c(c2)C(=O)N(Cc2ccco2)C3=O)cc1	.	.	.	.	51.5	.	.	.	.
CN(C)S(=O)(=O)c1cc(NC(=O)CNCc2ccc(F)cc2)ccc1Cl	.	.	.	.	.	.	/	/	/
CC(=O)Nc1ccc(S(=O)(=O)N2CCN(Cc3csc(C)n3)CC2)cc1	.	.	.	.	.	.	/	/	/
COc1ccc(CN2C(=O)C(Cc3ccccc3)Nc3ncnc(N4CCN(c5ccccc5)CC4)c32)cc1 (stereo not drawn)	.	.	.	.	44	.	.	.	32
SMILES	TIM10 inh	tim23-1 inh	SKKanGAS inh	tim10-1 inh	EBI2 antag	PfHsp90 set2	EBI2 conf	EBI2 ag	bGal cs
CC(=O)NC(=S)Nc1sc2c(c1C(N)=O)CCC(C)C2 (stereo not drawn)	.	.	.	.	36.7	.	.	.	.
CCOc1ccc(NC(=S)N(CCOC)C2CCN(C(C)C)CC2)cc1	.	.	.	.	53.8	.	.	.	.
COc1ccc(OCCN2CCC(C(=O)NC(c3ccc(F)cc3)c3ncccc3C)CC2)cc1 (stereo not drawn)	/	/	/	/	45.5	/	.	.	.
COc1ccccc1C(NC(=O)C1CCN(CCOc2ccc3ccccc3c2)CC1)c1ccccn1 (stereo not drawn)	/	/	/	/	44.6	/	.	.	.
NC(=O)CSc1nnc(-c2ccccn2)n1Cc1ccco1	.	.	.	.	.	.	/	/	/
O=C(NNC(=O)c1cc(-c2ccccc2)nc2ccccc12)c1csc(N2CCOCC2)n1	.	.	.	.	.	/	/	/	/
COc1ccc(C=Cc2ccc3ccccc3n2)c(OC)c1	/	/	/	/	.	/	/	/	/
CC(C)CNC(=O)CCc1nc(-c2ccccc2)no1	.	.	.	.	.	.	/	/	/
O=C(NCc1ccccc1)c1ccc(CN2CCC(Cc3ccccc3)CC2)cc1	.	.	.	.	50	.	.	.	.
N=C(N)c1ccc(Cl)cc1	.	.	.	.	.	.	/	/	/
Cc1ccc(NC(=O)C2=CCN(S(=O)(=O)c3ccc(F)cc3)CC2)cc1	.	.	.	.	47	.	.	.	.
O=C(Nc1ccccc1)N1CCC(c2nc(-c3ccc(S(=O)(=O)N4CCOCC4)cc3)no2)CC1	.	.	.	.	45	.	.	.	.
O=C1c2ccccc2C(=O)c2c1ccc(C(=O)N1CCCCC1)c2NCCO	.	.	.	.	.	.	/	/	/
O=C(/C=C/c1cn(CC(O)CN2CCCCC2)c2ccccc12)c1ccccc1 (stereo not drawn)	/	/	.	/	.	.	/	/	/
Cc1ccc(OCC(=O)N2CCN(C(=O)c3cccc(F)c3)CC2)cc1	.	.	.	.	84	.	.	.	.
Cc1ccc(S(=O)(=O)NCCC(=O)NNC(=O)COc2ccc(Br)cc2)cc1C	.	.	/	.	62.9	.	.	.	.

Screening data as filed in PubChem BioAssay.
